Reference: PubChem BioAssay (EPA / NIEHS)
“And” between values parts separate entries of the source, which are not always exact repeats. Equal values may be shown once. Inconclusive results are not listed. Some compounds were tested as several samples or in several runs, with calls that do not always agree. The source made the active and inactive calls. The calls were made as follows, unless noted: active = hit-call score of the fitted dose curve at least 0.9, where 1 is the maximum; inconclusive = response in the unintended direction; inactive = score below 0.9.

How the values were obtained:
[1] = ATG_TAL_CIS: Attagene CIS-FACTORIAL HepG2 Assay for human TAL Basal Promoter (AID 2282966; active = hit-call score of the fitted dose curve at least 0.9, where 1 is the maximum; inactive = score below 0.9;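 also: background control endpoint measuring basal TAL promoter reporter mRNA not a specific factor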); details: HepG2 Attagene cis-factorial TAL promoter reporter; actives raise or lower the signal
Outline: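 Steps: transfect HepG2 with multiple reporter transcription units; dose 24 h; isolate RNA, reverse-transcribe, PCR-amplify, label with 6-FAM, digest with HpaI; resolve by capillary electrophoresis. Bidirectional fitting against DMSO baseline.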

[2] = ATG_TGFb_CIS: Attagene CIS-FACTORIAL HepG2 Assay for human Transforming Growth Factor (TGF) (AID 2282967; active = hit-call score of the fitted dose curve at least 0.9, where 1 is the maximum; inactive = score below 0.9); details: HepG2 Attagene CIS TGFb reporter, mRNA transcription; actives raise or lower the signal
Outline: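 Endogenous TGFB1-linked transcription factor activity read as reporter mRNA via RT-PCR and capillary electrophoresis, 24 h after dosing transiently transfected HepG2 cells. Gain or loss of signal fitted relative to DMSO.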

[3] = ATG_VDRE_CIS: Attagene CIS-FACTORIAL HepG2 Assay for human Vitamin D Receptor Element (VDRE) (AID 2282968; active = hit-call score of the fitted dose curve at least 0.9, where 1 is the maximum; inactive = score below 0.9); details: HepG2 VDRE cis-reporter transcription, actives raise or lower the signal
Outline: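 Reporter mRNA induction, quantified by capillary electrophoresis of fluorescently labelled RT-PCR products, was read 24 h after dosing HepG2 cells carrying transiently transfected cis-regulated reporter units; gain or loss relative to DMSO.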

[4] = target: Estrogen receptor (Homo sapiens) (UniProt P03372); test: ATG_ERa_TRANS: Attagene TRANS-FACTORIAL HepG2 Assay for human Estrogen Receptor alpha (ERa) (AID 2282970); details: HepG2 Attagene TRANS ERa GAL4 reporter, mRNA
Outline: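 Multiplexed cell-based reporter format in HepG2: chimeric ERa-Gal4 protein drives GAL4-UAS reporter transcription. Fluorescent reporter mRNA quantified by capillary electrophoresis 24 hours after dosing; endpoint fitted as signal gain against DMSO.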

[5] = target: X-box-binding protein 1 (Homo sapiens) (UniProt P17861); test: ATG_Xbp1_CIS: Attagene CIS-FACTORIAL HepG2 Assay for human X-box Binding Protein 1 (XBP1) (AID 2282972; active = hit-call score of the fitted dose curve at least 0.9, where 1 is the maximum; inactive = score below 0.9); details: HepG2 XBP1 cis-element reporter, Attagene multiplex; actives raise or lower the signal
Outline: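 HepG2 cells transiently transfected with cis-regulated multiple reporter transcription units; endogenous transcription factor activity measured 24 hours after chemical dosing. Reporter mRNA quantified by RT-PCR, 6-FAM primer extension, HpaI digestion and capillary electrophoresis; bidirectional fitting versus DMSO.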

[6] = ATG_M_19_TRANS: Attagene TRANS-FACTORIAL HepG2 Assay for M19 Transcription Factor (Internal Marker) (AID 2282974); details: HepG2 Attagene TRANS-FACTORIAL M19 internal marker reporter
Outline: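 Multiplexed TRANS format: HepG2 liver cells bearing transient GAL4-UAS reporter units, chemical treatment 24 h, reporter transcripts quantified by RT-PCR plus capillary electrophoresis. DMSO defines baseline.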

[7] = target: Glucocorticoid receptor (Homo sapiens) (UniProt P04150); test: ATG_GR_TRANS: Attagene TRANS-FACTORIAL HepG2 Assay for human Glucocorticoid Receptor (GR) (AID 2282978); details: HepG2 Attagene TRANS GR reporter, mRNA transcription;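 also: activators score as hits since higher reporter transcript over DMSO is fitted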
Outline: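 Transiently transfected HepG2 cells express chimeric NR-GAL4 proteins acting on GAL4-UAS reporter units. Compounds are applied for 24 h. mRNA induction over DMSO is measured by capillary electrophoresis.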

[8] = target: Bile acid receptor (Homo sapiens) (UniProt Q96RI1); test: ATG_FXR_TRANS: Attagene TRANS-FACTORIAL HepG2 Assay for Farnesoid X Receptor (FXR) (AID 2282979); details: HepG2 Attagene TRANS FXR-GAL4 reporter transcription;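 also: hits raise reporter mRNA above DMSO so AC50 marks FXR activation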
Outline: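 After 24 h chemical treatment of transfected HepG2 cells, GAL4-UAS reporter transcripts driven by an exogenous FXR-GAL4 fusion were measured by RT-PCR and capillary electrophoresis. Increases over DMSO were fitted.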

[9] = ATG_M_32_TRANS: Attagene TRANS-FACTORIAL HepG2 Assay for M32 Transcription Factor (Internal Marker) (AID 2282984); details: HepG2 Attagene TRANS M32 internal marker reporter;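 also: transcript level of a background control reporter unit measured by RT-PCR and capillary electrophoresis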
Outline: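 Measures reporter mRNA induction in human HepG2 liver cells after 24 h chemical treatment. Transcripts from transiently transfected GAL4-UAS reporter units are amplified, fluorescently labelled and sized by capillary electrophoresis; gain of signal relative to DMSO.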

[10] = target: Nuclear receptor subfamily 4 group A member 2 (Homo sapiens) (UniProt P43354); test: ATG_NURR1_TRANS: Attagene TRANS-FACTORIAL HepG2 Assay for human Nuclear Receptor Related Protein 1 (NURR1) (AID 2282985); details: HepG2 Attagene TRANS reporter, mRNA readout
Outline: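 Transient transfection of HepG2, human liver cells, with multiple GAL4-UAS reporter transcription units. Cells dosed 24 h, RNA isolated, reverse-transcribed, PCR-amplified, FAM-labelled, HpaI-digested, sized by capillary electrophoresis. DMSO served as negative control.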

[11] = target: Transcriptional activator Myb (Homo sapiens) (UniProt P10242); test: ATG_Myb_CIS: Attagene CIS-FACTORIAL HepG2 Assay for human Myeloblastosis (Myb) Proto-Oncogene Transcription Factor (AID 2282986; active = hit-call score of the fitted dose curve at least 0.9, where 1 is the maximum; inactive = score below 0.9); details: HepG2 Attagene CIS-FACTORIAL Myb reporter transcription; actives raise or lower the signal
Outline: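 Using HepG2 liver cells bearing transiently transfected cis-promoter reporter constructs, the assay measures induction or loss of reporter mRNA after 24 hours of dosing. Detection used fluorescently labeled RT-PCR products separated by capillary electrophoresis.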

[12] = target: Nuclear respiratory factor 1 (Homo sapiens) (UniProt Q16656); test: ATG_NRF1_CIS: Attagene CIS-FACTORIAL HepG2 Assay for human Nuclear Respiratory Factor 1 (NRF1) Orphan Gene (AID 2282987; active = hit-call score of the fitted dose curve at least 0.9, where 1 is the maximum; inactive = score below 0.9); details: HepG2 NRF1 cis-element reporter, Attagene multiplex; actives raise or lower the signal
Outline: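 Reporter mRNA induction or loss in HepG2 cells after 24 h dosing; cis-regulated reporter constructs report endogenous transcription-factor activity. Quantified by RT-PCR/capillary electrophoresis fluorescence, DMSO-referenced.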

[13] = target: Oxysterols receptor LXR-beta (Homo sapiens) (UniProt P55055); test: ATG_LXRb_TRANS: Attagene TRANS-FACTORIAL HepG2 Assay for human Liver X Receptor beta (LXRb) (AID 2282981); details: HepG2 Attagene TRANS GAL4-LXRb reporter, mRNA
Outline: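 Transient transfection HepG2 (multiplexed RTUs, GAL4-UAS); NR-Gal4 chimera; 24 h exposure; RNA → RT-PCR → 6-FAM primer extension → HpaI → CE; increase vs DMSO.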

[14] = target: Nuclear receptor subfamily 1 group I member 3 (Homo sapiens) (UniProt Q14994); test: ATG_CAR_TRANS: Attagene TRANS-FACTORIAL HepG2 Assay for human Constitutive Androstane Receptor (CAR) (AID 2282969); details: HepG2 Attagene TRANS-FACTORIAL CAR reporter;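 also: activators raise reporter mRNA above DMSO so AC50 marks induction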
Outline: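 Readout is reporter mRNA induction, quantified by fluorescent primer extension and capillary electrophoresis after RT-PCR. Cells were HepG2 transiently carrying chimeric NR-Gal4 constructs with GAL4-UAS reporters, treated for 24 h; activity scored upward from DMSO.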

[15] = target: Steroid hormone receptor ERR1 (Homo sapiens) (UniProt P11474); test: ATG_ERRa_TRANS: Attagene TRANS-FACTORIAL HepG2 Assay for human Estrogen-Related Receptor alpha (ERRa) (AID 2282971); details: HepG2 Attagene TRANS reporter, ERRa transactivation
Outline: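 Signal gain relative to DMSO for an ERRa-Gal4 chimeric receptor, read as reporter mRNA by RT-PCR/capillary electrophoresis. Human HepG2 liver cells, transient multiplex reporter transfection, 24 h chemical exposure.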

[16] = ATG_GAL4_TRANS: Attagene TRANS-FACTORIAL HepG2 Assay for GAL4 (Internal Marker) (AID 2282976); details: HepG2 Attagene TRANS GAL4 internal marker reporter
Outline: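 Liver HepG2 line bearing multiplexed GAL4-UAS reporter constructs; 24 h chemical treatment. Transcripts were quantified as fluorescent fragments on capillary electrophoresis after RT-PCR and HpaI cut, with activity fitted upward from DMSO.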

[17] = target: Estrogen-related receptor gamma (Homo sapiens) (UniProt P62508); test: ATG_ERRg_TRANS: Attagene TRANS-FACTORIAL HepG2 Assay for human Estrogen-Related Receptor gamma (ERRg) (AID 2282977); details: HepG2 Attagene TRANS reporter, ERRg transactivation;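 also: hits increase reporter signal over DMSO so potencies reflect activators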
Outline: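 Transfect HepG2 with multiple GAL4-UAS reporter transcription units; dose chemicals 24 h; isolate RNA, reverse-transcribe with oligo(dT), PCR-amplify, label with 6-FAM, digest with HpaI; size fragments by capillary electrophoresis. DMSO serves as negative control.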

[18] = target: Hepatocyte nuclear factor 4-alpha (Homo sapiens) (UniProt P41235); test: ATG_HNF4a_TRANS: Attagene TRANS-FACTORIAL HepG2 Assay for human Hepatocyte Nuclear Factor 4 alpha (HNF4a) (AID 2282982); details: HepG2 HNF4a transactivation reporter, mRNA readout
Outline: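 Readout is fluorescent reporter-transcript fragments resolved by capillary electrophoresis after RT-PCR from HepG2 cells dosed for 24 h. Cells carried transfected GAL4-UAS reporter constructs measuring exogenous NR-GAL4 chimera activity; DMSO served as baseline.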

[19] = ATG_M_06_TRANS: Attagene TRANS-FACTORIAL HepG2 Assay for M06 Transcription Factor (Internal Marker) (AID 2282983); details: HepG2 Attagene TRANS M06 internal marker reporter;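 also: reporter transcript level by RT-PCR then capillary electrophoresis fluorescence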
Outline: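 Internal-marker background readout from a multiplexed TRANS reporter system in HepG2; 24 h dosing; mRNA induction quantified by RT-PCR plus capillary electrophoresis fluorescence; DMSO as negative control and baseline.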

[20] = target: Oxysterols receptor LXR-alpha (Homo sapiens) (UniProt Q13133); test: ATG_LXRa_TRANS: Attagene TRANS-FACTORIAL HepG2 Assay for human Liver X Receptor alpha (LXRa) (AID 2282980); details: HepG2 Attagene TRANS reporter, LXRa transactivation
Outline: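 In this multiplexed TRANS system, compounds act on HepG2 cells carrying GAL4-UAS reporter units and a receptor-GAL4 fusion for 24 h. Induced reporter RNA is amplified, fluorescently labelled and sized by capillary electrophoresis, with DMSO as baseline.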

Measured: AC50

Chain of Nuclear receptor subfamily 1 group I member 3 (Homo sapiens) (Q14994 whole entry, looked up, the tested form may be a part): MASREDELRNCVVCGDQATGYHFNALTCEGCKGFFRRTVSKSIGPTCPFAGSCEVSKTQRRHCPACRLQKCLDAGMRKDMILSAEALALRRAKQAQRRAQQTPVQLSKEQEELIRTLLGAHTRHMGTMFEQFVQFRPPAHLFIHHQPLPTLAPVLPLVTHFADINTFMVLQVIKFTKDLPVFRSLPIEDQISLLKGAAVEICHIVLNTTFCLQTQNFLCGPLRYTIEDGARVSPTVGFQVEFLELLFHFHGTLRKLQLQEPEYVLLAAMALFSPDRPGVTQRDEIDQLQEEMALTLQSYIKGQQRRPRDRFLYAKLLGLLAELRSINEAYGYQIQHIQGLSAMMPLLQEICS
Chain of Nuclear respiratory factor 1 (Homo sapiens) (Q16656 whole entry, looked up): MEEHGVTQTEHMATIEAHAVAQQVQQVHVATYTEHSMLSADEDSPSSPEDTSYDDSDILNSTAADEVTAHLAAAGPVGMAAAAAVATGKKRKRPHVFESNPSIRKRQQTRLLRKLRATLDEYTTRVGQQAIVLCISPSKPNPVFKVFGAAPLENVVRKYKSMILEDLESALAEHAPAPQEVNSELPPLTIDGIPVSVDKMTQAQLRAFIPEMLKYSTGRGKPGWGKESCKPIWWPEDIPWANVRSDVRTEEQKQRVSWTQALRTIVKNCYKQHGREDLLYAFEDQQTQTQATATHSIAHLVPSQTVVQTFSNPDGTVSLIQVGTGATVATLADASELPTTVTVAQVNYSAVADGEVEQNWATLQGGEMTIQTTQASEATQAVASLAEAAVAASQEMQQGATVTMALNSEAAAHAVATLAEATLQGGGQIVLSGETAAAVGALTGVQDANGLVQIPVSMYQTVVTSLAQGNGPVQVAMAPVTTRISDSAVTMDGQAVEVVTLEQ
Chain of X-box-binding protein 1 (Homo sapiens) (P17861 whole entry, looked up): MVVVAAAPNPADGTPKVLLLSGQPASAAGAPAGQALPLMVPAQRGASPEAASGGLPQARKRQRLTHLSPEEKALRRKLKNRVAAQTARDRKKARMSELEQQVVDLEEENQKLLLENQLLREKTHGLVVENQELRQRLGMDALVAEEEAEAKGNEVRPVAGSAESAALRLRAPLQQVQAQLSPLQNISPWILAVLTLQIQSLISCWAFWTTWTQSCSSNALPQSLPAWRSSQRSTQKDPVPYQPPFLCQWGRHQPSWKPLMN
Chain of Oxysterols receptor LXR-beta (Homo sapiens) (P55055 whole entry, looked up, the tested form may be a part): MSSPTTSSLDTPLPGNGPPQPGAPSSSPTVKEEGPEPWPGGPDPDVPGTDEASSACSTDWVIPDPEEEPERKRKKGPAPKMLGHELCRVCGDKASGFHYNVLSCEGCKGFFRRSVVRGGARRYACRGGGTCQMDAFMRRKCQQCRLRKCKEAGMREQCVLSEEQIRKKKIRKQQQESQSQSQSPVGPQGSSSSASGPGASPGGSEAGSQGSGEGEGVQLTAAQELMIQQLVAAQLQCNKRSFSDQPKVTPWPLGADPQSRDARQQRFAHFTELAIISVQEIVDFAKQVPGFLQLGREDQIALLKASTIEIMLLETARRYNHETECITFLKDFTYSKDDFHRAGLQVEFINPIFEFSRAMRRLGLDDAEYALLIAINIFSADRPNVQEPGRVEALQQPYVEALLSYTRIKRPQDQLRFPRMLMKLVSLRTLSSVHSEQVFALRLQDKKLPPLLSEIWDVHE
Chain of Bile acid receptor (Homo sapiens) (Q96RI1 whole entry, looked up, the tested form may be a part): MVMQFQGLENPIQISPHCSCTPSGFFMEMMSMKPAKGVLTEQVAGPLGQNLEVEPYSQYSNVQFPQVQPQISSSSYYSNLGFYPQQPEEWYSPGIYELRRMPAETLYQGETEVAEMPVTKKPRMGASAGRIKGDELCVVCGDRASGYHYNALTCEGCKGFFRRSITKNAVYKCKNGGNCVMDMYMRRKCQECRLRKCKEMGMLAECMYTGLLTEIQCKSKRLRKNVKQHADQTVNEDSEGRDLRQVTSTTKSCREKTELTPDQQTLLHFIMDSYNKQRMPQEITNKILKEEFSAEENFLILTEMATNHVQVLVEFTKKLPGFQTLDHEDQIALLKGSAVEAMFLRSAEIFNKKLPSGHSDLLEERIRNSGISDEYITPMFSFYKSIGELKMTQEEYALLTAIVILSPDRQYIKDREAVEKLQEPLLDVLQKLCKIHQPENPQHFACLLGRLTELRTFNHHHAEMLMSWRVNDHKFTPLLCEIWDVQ
Chain of Steroid hormone receptor ERR1 (Homo sapiens) (P11474 whole entry, looked up, the tested form may be a part): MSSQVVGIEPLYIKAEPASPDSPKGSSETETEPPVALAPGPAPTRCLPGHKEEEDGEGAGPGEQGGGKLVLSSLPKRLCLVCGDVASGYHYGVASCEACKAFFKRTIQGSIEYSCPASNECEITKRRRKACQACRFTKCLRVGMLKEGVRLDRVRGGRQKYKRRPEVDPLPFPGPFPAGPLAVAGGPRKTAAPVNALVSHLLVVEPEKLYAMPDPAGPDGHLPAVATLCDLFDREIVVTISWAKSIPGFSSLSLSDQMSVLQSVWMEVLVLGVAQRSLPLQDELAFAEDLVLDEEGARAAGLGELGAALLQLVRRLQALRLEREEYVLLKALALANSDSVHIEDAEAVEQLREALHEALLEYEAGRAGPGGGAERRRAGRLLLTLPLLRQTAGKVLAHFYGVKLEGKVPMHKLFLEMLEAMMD
Chain of Glucocorticoid receptor (Homo sapiens) (P04150 whole entry, looked up, the tested form may be a part): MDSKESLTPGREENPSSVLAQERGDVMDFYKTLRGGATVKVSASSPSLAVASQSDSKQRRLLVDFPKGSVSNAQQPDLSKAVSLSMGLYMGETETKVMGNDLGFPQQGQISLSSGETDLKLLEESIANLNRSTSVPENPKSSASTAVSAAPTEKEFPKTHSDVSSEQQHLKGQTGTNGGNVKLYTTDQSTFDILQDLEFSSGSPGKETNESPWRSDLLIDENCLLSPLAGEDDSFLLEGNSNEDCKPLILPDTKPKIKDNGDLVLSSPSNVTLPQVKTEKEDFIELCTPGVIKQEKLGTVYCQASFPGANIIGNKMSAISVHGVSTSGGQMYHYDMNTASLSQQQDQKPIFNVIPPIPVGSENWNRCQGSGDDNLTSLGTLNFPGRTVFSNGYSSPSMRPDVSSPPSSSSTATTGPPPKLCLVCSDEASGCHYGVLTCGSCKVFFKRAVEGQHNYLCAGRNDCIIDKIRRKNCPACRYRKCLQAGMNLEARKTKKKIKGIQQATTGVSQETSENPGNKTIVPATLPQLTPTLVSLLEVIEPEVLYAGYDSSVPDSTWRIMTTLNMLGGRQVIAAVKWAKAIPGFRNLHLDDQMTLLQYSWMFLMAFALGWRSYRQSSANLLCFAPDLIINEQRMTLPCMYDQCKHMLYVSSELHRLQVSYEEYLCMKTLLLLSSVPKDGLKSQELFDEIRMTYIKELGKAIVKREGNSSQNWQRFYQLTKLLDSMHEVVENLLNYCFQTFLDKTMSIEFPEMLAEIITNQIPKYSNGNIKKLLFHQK
Chain of Estrogen-related receptor gamma (Homo sapiens) (P62508 whole entry, looked up, the tested form may be a part): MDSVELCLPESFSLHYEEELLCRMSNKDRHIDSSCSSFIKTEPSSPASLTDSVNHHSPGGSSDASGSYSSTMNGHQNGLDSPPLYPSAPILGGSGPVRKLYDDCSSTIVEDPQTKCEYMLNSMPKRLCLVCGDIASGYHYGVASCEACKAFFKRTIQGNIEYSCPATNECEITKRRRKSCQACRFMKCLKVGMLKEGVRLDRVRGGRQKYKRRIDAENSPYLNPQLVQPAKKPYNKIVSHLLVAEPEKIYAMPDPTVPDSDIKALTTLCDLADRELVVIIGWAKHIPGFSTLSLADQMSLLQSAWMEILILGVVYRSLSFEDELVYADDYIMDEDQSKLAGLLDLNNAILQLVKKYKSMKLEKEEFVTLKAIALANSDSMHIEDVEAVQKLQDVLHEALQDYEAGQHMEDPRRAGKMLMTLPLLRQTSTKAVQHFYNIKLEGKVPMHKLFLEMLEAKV
Chain of Estrogen receptor (Homo sapiens) (P03372 whole entry, looked up, the tested form may be a part): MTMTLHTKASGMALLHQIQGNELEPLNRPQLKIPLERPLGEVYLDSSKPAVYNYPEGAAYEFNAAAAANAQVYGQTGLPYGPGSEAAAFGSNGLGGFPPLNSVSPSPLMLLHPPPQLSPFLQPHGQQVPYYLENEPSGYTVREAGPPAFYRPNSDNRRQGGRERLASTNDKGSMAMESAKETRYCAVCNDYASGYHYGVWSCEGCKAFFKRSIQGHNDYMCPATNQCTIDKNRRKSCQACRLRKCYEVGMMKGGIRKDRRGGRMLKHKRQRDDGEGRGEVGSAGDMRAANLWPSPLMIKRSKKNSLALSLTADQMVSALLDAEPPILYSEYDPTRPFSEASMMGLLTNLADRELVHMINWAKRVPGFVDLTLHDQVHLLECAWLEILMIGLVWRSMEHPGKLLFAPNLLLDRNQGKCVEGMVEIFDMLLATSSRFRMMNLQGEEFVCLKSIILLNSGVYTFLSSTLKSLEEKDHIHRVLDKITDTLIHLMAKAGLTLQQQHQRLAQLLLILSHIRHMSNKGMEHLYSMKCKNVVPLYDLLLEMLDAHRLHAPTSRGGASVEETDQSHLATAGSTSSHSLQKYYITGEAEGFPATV
Chain of Nuclear receptor subfamily 4 group A member 2 (Homo sapiens) (P43354 whole entry, looked up, the tested form may be a part): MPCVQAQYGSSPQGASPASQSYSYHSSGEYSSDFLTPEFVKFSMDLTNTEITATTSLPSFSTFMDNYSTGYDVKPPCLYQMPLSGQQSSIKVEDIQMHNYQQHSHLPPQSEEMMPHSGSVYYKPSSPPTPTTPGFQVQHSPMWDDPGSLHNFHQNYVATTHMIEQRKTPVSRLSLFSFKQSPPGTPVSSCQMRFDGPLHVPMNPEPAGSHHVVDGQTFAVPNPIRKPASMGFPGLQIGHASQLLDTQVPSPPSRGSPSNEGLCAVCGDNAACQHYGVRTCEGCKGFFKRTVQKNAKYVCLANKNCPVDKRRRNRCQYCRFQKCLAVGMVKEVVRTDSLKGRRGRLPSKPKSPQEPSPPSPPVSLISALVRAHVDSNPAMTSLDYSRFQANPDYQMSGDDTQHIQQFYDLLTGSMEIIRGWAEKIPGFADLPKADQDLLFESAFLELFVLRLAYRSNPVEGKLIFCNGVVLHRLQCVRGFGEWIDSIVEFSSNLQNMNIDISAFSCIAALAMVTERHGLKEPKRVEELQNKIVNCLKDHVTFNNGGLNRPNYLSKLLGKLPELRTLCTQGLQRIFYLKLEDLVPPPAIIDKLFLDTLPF

CC(=O)N1CCN(c2ccc(OC[C@H]3CO[C@](Cn4ccnc4)(c4ccc(Cl)cc4Cl)O3)cc2)CC1
inactive: [1] | [2] | [4] | [6] | [7] | [8] | [9] | [11] | [12]
active: [3] 8.88 µM | [5] 18.3 µM | [10] 43.7 µM

Cc1cc(F)ccc1-c1cc(N2CC[C@@H](O)[C@H]2CO)ncc1N(C)C(=O)C(C)(C)c1cc(C(F)(F)F)cc(C(F)(F)F)c1
not listed: [9] | [14] | [15] | [16] | [17] | [18] | [19] | [20]
inactive: all other assays above

CC(C)(c1cc(Br)c(O)c(Br)c1)c1cc(Br)c(O)c(Br)c1
inactive: [1] | [14] | [15] | [16] | [17] | [7] | [8] | [13] | [18] | [19] | [9] | [10] | [11]
active: [1] 43.7 µM | [2] 49 µM and 58 µM | [3] 22.1 µM and 22.6 µM | [5] 45.9 µM and 42.9 µM

CCCCCCCCOc1ccc(C(=O)c2ccccc2)c(O)c1
not listed: [7] | [16] | [18] | [19] | [20]
inactive: all other assays above

c1ccc2ccccc2c1
active: [4] 59 µM
inactive: [1] | [2] | [3] | [4] | [15] | [5] | [17] | [13] | [19] | [9] | [10] | [11]

Cc1c2ccccc2c(C)c2c1ccc1ccccc12
active: [2] 54.4 µM | [14] 44.7 µM | [4] 11.4 µM
not listed: [6] | [10] | [12] | [15] | [18]
inactive: all other assays above

CC/C(=C(/CC)c1ccc(O)cc1)c1ccc(O)cc1
inactive: [1] | [2] | [3] | [5] | [16] | [7] | [8] | [20] | [13] | [18] | [19] | [9] | [10] | [11]
active: [3] 8.27 µM and 6.68 µM and 8.92 µM | [5] 14.4 µM [middle of 4 runs]
